For 64 compounds, morphology score and SARS-CoV-2 infection rate results are on record in the supplement of paper PMC13380429.

Assay [1] has as its system Vero E6 infected with SARS-CoV-2. In words: morphology score (similarity to uninfected cells); higher = more like uninfected cells. The settings on record: 24 h.
For assay [2] the test system is unchanged. In words: SARS-CoV-2 infection rate relative to infected DMSO; higher = more infection, active = 60 or less. As to conditions: 24 h.

Turning to `O=C/C=C/c1ccccc1` [cinnamaldehyde] (10 µM), the morphology score in assay [1] was -0.0291. The SARS-CoV-2 infection rate in assay [2] is 104% (inactive).
On the same counts, the results for `C1=N/C2=N/c3ccc(OCCN4CCCC4)c(c3)COC/C=C/COCc3cccc(c3)C(=C1)N2` [pacritinib] (0.833333 µM) are 0.286 and 80% (inactive).
The like results for `O=C(NOCCO)c1ccc2cncn2c1Nc1ccc(I)cc1F` (0.833333 µM) were, in that order, -0.298 and 121% (inactive).
On the same counts, the results for `CC(C)NC(=N)NC(=N)Nc1ccc(Cl)cc1` [proguanil] (10 µM) are -0.0553 and 112% (inactive).
For `CN(C)C(=N)NC(=N)N` [metformin] (10 µM), in assay [1], the morphology score was -0.00931. The SARS-CoV-2 infection rate in assay [2] was 108% (inactive).
The compound `CCCCCN(CCCOC)C(=O)[C@@H](CCC(=O)O)NC(=O)c1ccc(Cl)c(Cl)c1` [dexloxiglumide] (10 µM) displayed a morphology score in assay [1] of 0.0908. Besides, the SARS-CoV-2 infection rate in assay [2] was 107% (inactive).
The like results for `CN1CCN(CCOc2cc(OC3CCOCC3)c3c(Nc4c(Cl)ccc5c4OCO5)ncnc3c2)CC1` [saracatinib] (10 µM) were, in that order, -0.132 and 110% (inactive).
On the same counts, the results for `CC1(C)CCC(C)(C)c2cc(C(=O)Nc3ccc(C(=O)O)cc3)ccc21` (10 µM) are -0.326 and 112% (inactive).
Take `CCCCN1[C@@H]2CC[C@H]1C[C@@H](OC(c1ccc(F)cc1)c1ccc(F)cc1)C2` (0.833333 µM): in assay [1], the morphology score worked out at 0.0455. In addition, the SARS-CoV-2 infection rate in assay [2] is 86% (inactive).
The like results for `N#Cc1ccc(COC[C@H]2O[C@@H](n3c(NCc4ccc(Cl)c(Cl)c4)nc4c(N)ncnc43)[C@H](O)[C@@H]2O)cc1` (10 µM) were, in that order, 0.0983 and 106% (inactive).
On the same counts, the results for `OCCn1cc(-c2ccc3c(c2)CC/C3=N\O)c(-c2ccncc2)n1` (10 µM) are 0.0962 and 79.5% (inactive).
The like results for `C[C@@H](O)[C@H]1C(=O)N2C(C(=O)O)=C([C@H]3CCCO3)S[C@H]12` [faropenem] (10 µM) were, in that order, 0.121 and 92.5% (inactive).
Regarding `O[C@@H](CN1CCNCC1)Cn1c2ccc(Br)cc2c2cc(Br)ccc21` [BAX-channel-blocker] (0.833333 µM), the morphology score in assay [1] worked out at 0.121. The SARS-CoV-2 infection rate in assay [2] was 104% (inactive).
On the same counts, the results for `CN(C)CCCN1c2ccccc2CCc2ccccc21` [imipramine] (10 µM) are -0.0385 and 92.5% (inactive).
On the same counts, the results for `Cn1cncc1[C@@](N)(c1ccc(Cl)cc1)c1ccc2c(c1)c(-c1cccc(Cl)c1)cc(=O)n2C` [tipifarnib] (0.833333 µM) are 0.398 and 89% (inactive).
On the same counts, the results for `CC[C@@H](CO)NC(=O)[C@@H]1C=C2c3cccc4c3c(cn4C)C[C@H]2N(C)C1` [methysergide] (10 µM) are 0.0741 and 110% (inactive).
In turn, `CC(C)(O)C(=O)Nc1ccc([N+](=O)[O-])c(C(F)(F)F)c1` [2-hydroxyflutamide] (10 µM) had a morphology score in assay [1] of 0.0933. The SARS-CoV-2 infection rate in assay [2] was 108% (inactive).
On the same counts, the results for `O=C(CCc1ccc(O)cc1)c1c(O)cc(O)cc1O` [phloretin] (10 µM) are 0.241 and 104% (inactive).
The like results for `C[C@@H]1C[C@H]2[C@@H]3CCC4=CC(=O)C=C[C@]4(C)[C@@]3(F)[C@@H](O)C[C@]2(C)[C@@]1(O)C(=O)COP(=O)(O)O` (10 µM) were, in that order, 0.0439 and 99% (inactive).
Compound `CC=C1C(=O)C[C@H]2[C@@H]3CCC4=CC(=O)CC[C@]4(C)[C@H]3CC[C@]12C` (10 µM) returned a morphology score in assay [1] of 0.0492. In addition, the SARS-CoV-2 infection rate in assay [2] was 91% (inactive).
On the same counts, the results for `N=C(N)NC(=N)NCCc1ccccc1` [phenformin] (10 µM) are 0.0321 and 110% (inactive).
In assay [1], `CC[C@H](CC#N)OC(=O)N[C@@H](C)c1cccc(NC(=O)Nc2ccc(-c3cnco3)c(OC)c2)c1` (10 µM) displayed a morphology score of -0.000547. The SARS-CoV-2 infection rate in assay [2] was 97% (inactive).
The like results for `CC(C)NC[C@@H](O)c1ccc(O)c(O)c1` (racemic) [isoprenaline] (0.833333 µM) were, in that order, 0.241 and 100% (inactive).
On the same counts, the results for `CCn1c(=O)n(C2=C(CO)CN(CC3CCCCCCC3)CC2)c2ccccc21` [trap-101] (10 µM) are -0.109 and 103% (inactive).
On the same counts, the results for `CC(=O)c1cc([N+](=O)[O-])c(Sc2ccc(F)cc2F)s1` (10 µM) are 0.534 and 38.5% (active).
For `CN1[C@@H]2CC[C@H]1C[C@@H](OC(=O)c1cc(Cl)cc(Cl)c1)C2` [bemesetron] (10 µM), in assay [1], the morphology score came out at 0.216. Moreover, the SARS-CoV-2 infection rate in assay [2] was 89.5% (inactive).
The like results for `Cc1c(O)c(=O)ccn1C` [deferiprone] (10 µM) were, in that order, -0.123 and 98% (inactive).
The like results for `CC(Cc1ccc(O)cc1)NCC(O)c1cc(O)cc(O)c1` (stereo not drawn) [fenoterol] (10 µM) were, in that order, -0.0121 and 106% (inactive).
The like results for `Cc1c(C(=O)NCCCO)cnn1-c1nc(-c2cccc(C(F)(F)F)c2)cs1` (10 µM) were, in that order, 0.107 and 97.5% (inactive).
As for `CC(C)n1nnc2cc(C(=O)O)ccc21` (10 µM), the morphology score in assay [1] is 0.0496. Moreover, the SARS-CoV-2 infection rate in assay [2] was 102% (inactive).
On the same counts, the results for `O=C(O)COc1cccc(CN(Cc2ccc(-n3cccn3)cc2)S(=O)(=O)c2cccnc2)c1` [taprenepag] (10 µM) are -0.0257 and 100% (inactive).
As to `C#CCN(C)Cc1ccccc1` [pargyline] (10 µM), in assay [1], the morphology score amounted to 0.0803. In addition, the SARS-CoV-2 infection rate in assay [2] is 108% (inactive).
The like results for `Cc1c(NC(=O)OC[C@@H]2COCCN2)cn2ncnc(Nc3ccc4c(cnn4Cc4cccc(F)c4)c3)c12` (0.833333 µM) were, in that order, -0.105 and 102% (inactive).
The like results for `c1ccc(-c2nn3c(c2-c2ccnc4cc(OCCN5CCOCC5)ccc24)CCC3)nc1` (10 µM) were, in that order, 0.686 and 80% (inactive).
On the same counts, the results for `CC(C)(C)OC(=O)c1ncn2c1[C@@H]1CCCN1C(=O)c1c(Br)cccc1-2` [bretazenil] (10 µM) are 0.108 and 101% (inactive).
Regarding `CC(=O)OC/C=C(C)/C=C/C=C(C)/C=C/C1=C(C)CCCC1(C)C` [retinyl-acetate] (10 µM), the morphology score in assay [1] was -0.227. Besides, the SARS-CoV-2 infection rate in assay [2] was 113% (inactive).
The like results for `COc1ccc2cc(OCC3(C(=O)O)CN(C(=O)c4ccc(F)cc4)C3)ccc2c1` (10 µM) were, in that order, 0.0418 and 110% (inactive).
On the same counts, the results for `O=c1c2ccccc2[se]n1-c1ccccc1` [Ebselen] (10 µM) are 0.34 and 84.5% (inactive).
The like results for `NC(=O)CCCCn1ccc(/N=C(\N)NCC(F)(F)F)n1` (10 µM) were, in that order, 0.00958 and 100% (inactive).
In the case of `COCCNC(=O)COc1ccc(OCCNC[C@H](O)COc2ccccc2)cc1` (10 µM), in assay [1], the morphology score turned out to be 0.0156. Besides, the SARS-CoV-2 infection rate in assay [2] is 102% (inactive).
On the same counts, the results for `CCn1c(O)nnc1-c1ccc(Cl)cc1` [5-(4chlorophenyl)-4-ethyl-2,4-dihydro-3H-1,2,4-triazol-3-one] (0.833333 µM) are 0.0166 and 110% (inactive).
On the same counts, the results for `C=CC(=O)Nc1cccc(C)c1Nc1ncc2cc(-c3c(Cl)c(OC)cc(OC)c3Cl)ccc2n1` (10 µM) are 0.567 and 67% (inactive).
On the same counts, the results for `CCCCCCCCCCCCCC[C@@H](O)[C@@H](O)[C@@H](N)CO` [phytosphingosine] (10 µM) are -0.0786 and 108% (inactive).
Regarding `C[C@H]1COC2=C1C(=O)C(=O)c1c2ccc2c1CCCC2(C)C` [cryptotanshinone] (10 µM), the morphology score in assay [1] came out at 0.0318. In assay [2], the SARS-CoV-2 infection rate was 100% (inactive).
The like results for `Cc1ccc(C(=O)c2ccc(CC(=O)O)n2C)cc1` [tolmetin] (10 µM) were, in that order, 0.0813 and 106% (inactive).
For the compound `CCCCNC(=O)[C@@H]1Cc2ccccc2N1C(=O)[C@@H](N)CC` [butabindide] (10 µM), the morphology score in assay [1] is 0.203. In assay [2], the SARS-CoV-2 infection rate was 86.5% (inactive).
The like results for `C[C@H](Cc1ccc2c(c1)OC(C(=O)O)(C(=O)O)O2)NC[C@H](O)c1cccc(Cl)c1` (10 µM) were, in that order, 0.159 and 93.5% (inactive).
For the compound `Nc1ccn([C@@H]2CS[C@H](CO)O2)c(=O)n1` [lamivudine] (10 µM), the morphology score in assay [1] was -0.00863. In addition, the SARS-CoV-2 infection rate in assay [2] was 102% (inactive).
On the same counts, the results for `O=C(NCC(=O)N1CCCC1)Nc1ccc2cnccc2c1` (10 µM) are 0.182 and 98% (inactive).
On the same counts, the results for `Clc1ccccc1C(c1ccccc1)(c1ccccc1)n1ccnc1` [clotrimazole] (10 µM) are 0.254 and 78.5% (inactive).
`CC(=O)N1CC[N+](C)(C)CC1` [4-acetyl-1,1-dimethylpiperazinium] (10 µM): the morphology score in assay [1] amounted to 0.103. Moreover, the SARS-CoV-2 infection rate in assay [2] is 88.5% (inactive).
On the same counts, the results for `C[C@H](N[C@@H](CCc1ccccc1)C(=O)O)C(=O)N1Cc2ccccc2C[C@H]1C(=O)O` [quinaprilat] (10 µM) are 0.0914 and 106% (inactive).
The like results for `Clc1ccc(N/N=C(\c2ccccc2)c2ccccn2)nc1` (10 µM) were, in that order, 0.0534 and 103% (inactive).
The like results for `N=C(N)NC(=O)c1nc(Cl)c(N)nc1N` [amiloride] (10 µM) were, in that order, 0.1 and 98% (inactive).
`CNCc1ccc(-c2cc(-c3nc(-c4ccc(S(=O)(=O)C(C)C)cc4)cnc3N)on2)cc1` (0.833333 µM) registered a morphology score in assay [1] of 0.565. For the same compound, the SARS-CoV-2 infection rate in assay [2] was 52% (active).
In assay [1], `c1ccc(N2CCN(CCCOc3ccc4c(c3)OCO4)CC2)cc1` (10 µM) came in with a morphology score of 0.0822. Further, the SARS-CoV-2 infection rate in assay [2] was 101% (inactive).
On the same counts, the results for `C[C@@H]1C[C@@H]([C@H](O)CC2CC(=O)NC(=O)C2)C(=O)[C@@H](C)C1` [cycloheximide] (10 µM) are 0.392 and 69% (inactive).
The like results for `CN1C(=O)N(c2ccc(C#N)c(C(F)(F)F)c2)C(=O)[C@]1(CO)c1ccccc1` [GLPG0492-R-enantiomer] (10 µM) were, in that order, -0.00354 and 104% (inactive).
The like results for `NCCc1c[nH]cn1` [histamine] (10 µM) were, in that order, -0.112 and 114% (inactive).
`O=C1NC(=O)c2c1c1c3ccccc3[nH]c1c1[nH]c3ccccc3c21` [arcyriaflavin-a] (10 µM) registered a morphology score in assay [1] of 0.363. Besides, the SARS-CoV-2 infection rate in assay [2] was 106% (inactive).
On the same counts, the results for `C[C@@H]1CC(=O)c2c(ccc3c2C(=O)c2cccc(O)c2C3=O)C1` [ochromycinone] (10 µM) are -0.0461 and 105% (inactive).
On the same counts, the results for `NS(=O)(=O)c1cc2c(cc1C(F)(F)F)NCNS2(=O)=O` [hydroflumethiazide] (10 µM) are 0.112 and 112% (inactive).
The compound `CC(C)(C)c1ccc2cc(C#N)c(C#N)cc2c1` (10 µM) returned a morphology score in assay [1] of 0.103. For the same compound, the SARS-CoV-2 infection rate in assay [2] was 105% (inactive).
The like results for `CCc1cccc(CC)c1NC(=O)CN(CC(=O)O)CC(=O)O` [etifenin] (10 µM) were, in that order, 0.115 and 109% (inactive).
